# Results taken from PubChem BioAssay AID602329 (Broad Institute, 2012).
# The campaign covered roughly 360,000 compounds. About 510 (0.14%) were called active. The entries come from a sample that favours actives as a whole. A number with no mark means an inactive call.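 The calls were made as follows: active = mean normalized replicate activity at least 40 and at least half of replicates scoring 40 or more; inconclusive = only one of the two criteria met; inactive = mean below 40 and under half of replicates reaching 40.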
# Target: DNA repair and recombination protein RAD54-like (Homo sapiens) (UniProt Q92698)
# Assay: RAD54 Holliday junction migration blockers – biochemical, fluorescence, single point, primary screen (AID 602329);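 also: 0% = median of neutral control wells and 100% = median of positive control wells; inhibitors cause a drop in the FAM fluorescence signal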
# Conditions: RAD54 Holliday junction branch migration, FAM/BHQ fluorescence; at 10.4 µM; active compounds read high
# DNA repair and recombination protein RAD54-like (Homo sapiens), sequence (Q92698 whole entry, looked up): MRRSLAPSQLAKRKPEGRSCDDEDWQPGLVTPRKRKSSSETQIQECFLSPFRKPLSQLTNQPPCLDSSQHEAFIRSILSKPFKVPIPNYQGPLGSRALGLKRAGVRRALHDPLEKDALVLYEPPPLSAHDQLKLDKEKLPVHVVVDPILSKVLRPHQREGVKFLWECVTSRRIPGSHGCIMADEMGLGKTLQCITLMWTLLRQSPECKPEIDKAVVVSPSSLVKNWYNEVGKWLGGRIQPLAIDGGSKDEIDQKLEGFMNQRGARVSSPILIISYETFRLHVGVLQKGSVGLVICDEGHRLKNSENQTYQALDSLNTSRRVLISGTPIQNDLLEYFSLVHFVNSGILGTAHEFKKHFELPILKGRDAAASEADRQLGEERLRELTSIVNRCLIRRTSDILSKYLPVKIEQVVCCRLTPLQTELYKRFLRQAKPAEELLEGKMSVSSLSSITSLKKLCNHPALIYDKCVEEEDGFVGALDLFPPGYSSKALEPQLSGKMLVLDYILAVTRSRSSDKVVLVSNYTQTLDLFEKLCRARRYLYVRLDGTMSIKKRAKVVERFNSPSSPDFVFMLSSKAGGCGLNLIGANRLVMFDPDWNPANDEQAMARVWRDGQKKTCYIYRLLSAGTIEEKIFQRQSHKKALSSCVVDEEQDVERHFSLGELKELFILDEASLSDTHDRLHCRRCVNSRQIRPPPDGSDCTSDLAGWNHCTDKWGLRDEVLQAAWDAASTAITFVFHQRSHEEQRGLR
row,SMILES,inhibition
1,CCCN(C)C[C@H]1Oc2cc(-c3ccc(C)cc3)ccc2S(=O)(=O)N([C@H](C)CO)C[C@H]1C,-15%
2,C[C@H]1CN([C@@H](C)CO)S(=O)(=O)c2ccc(-c3cccnc3)cc2O[C@H]1CN(C)C(=O)C1CCCCC1,0.93%
3,O=C(NC1Cc2ccccc2C1)[C@@H]1[C@@H](CO)[C@@H]2Cn3c(ccc(C4=CCCC4)c3=O)[C@H]1N2CC1CC1,2.91%
4,Clc1ccc2nc(-c3ccccc3)nc(C(Cl)Cl)c2c1,-6.9%
5,CN1CCC[C@@H]1CCO[C@](C)(c1ccccc1)c1ccc(Cl)cc1,11.3%
6,C[C@@H]1CN([C@H](C)CO)S(=O)(=O)c2ccc(C3=CCCC3)cc2O[C@@H]1CN(C)C(=O)C1CCC1,-3.7%
7,COc1ccccc1NC(=O)N1[C@H](C#N)[C@H](c2ccccc2)[C@H]1CO,10.5%
8,C[C@H]1CN([C@@H](C)CO)C(=O)c2cc(C#CC3CCCC3)cnc2O[C@@H]1CN(C)C(=O)Cc1ccccn1,3.4%
9,C[C@@H]1CN([C@H](C)CO)C(=O)c2cc(NC(=O)CCCN(C)C)ccc2O[C@H]1CN(C)S(=O)(=O)c1ccc(Cl)cc1,3.22%
10,Cc1ccc(S(=O)(=O)N(C)C[C@H]2OCCCC[C@H](C)Oc3ccc(NS(=O)(=O)c4c(C)noc4C)cc3C(=O)N([C@H](C)CO)C[C@@H]2C)cc1,3.91%
11,CC(C)NC(=O)N(C)C[C@H]1OCCCC[C@H](C)Oc2ccc(NC(=O)Nc3ccc4c(c3)OCO4)cc2C(=O)N([C@H](C)CO)C[C@@H]1C,-0.838%
12,Cc1noc(C)c1NC(=O)Nc1cccc2c1O[C@@H](CN(C)Cc1ccc3c(c1)OCO3)[C@@H](C)CN([C@@H](C)CO)C2=O,7.78%
13,O=C(C[C@@H]1C[C@@H]2c3cc(NC(=O)Cc4ccncc4)ccc3O[C@@H]2[C@H](CO)O1)NCc1cccc(F)c1,-0.719%
14,CC(OC(=O)c1ccc(S(=O)(=O)N2CCOCC2)cc1)c1ccccc1 (stereo unspecified),0.166%
15,Cc1ccc(S(=O)(=O)N(C)C[C@H]2Oc3ccc(NC(=O)C4CC4)cc3C(=O)N([C@H](C)CO)C[C@H]2C)cc1,8.82%
16,CO[C@@H]1CN(C)C(=O)c2cc(NS(=O)(=O)c3ccc(Cl)cc3)ccc2OC[C@H](C)NC[C@@H]1C,-8.54%
17,CC(C)C(=O)Nc1ccc2c(c1)C(=O)N(C)[C@H]1CC[C@H](CC(=O)NCc3ccc(F)cc3)O[C@H]1CO2,7.1%
18,C#CCOCCOCCOCCNc1nc(N2CCN(C(=O)C([C@@H](C)O)n3cc([C@@H](N)CCCCN)nn3)CC2)nc(N2CCN(C(=O)[C@H](CCCCN)n3cc(CN)nn3)CC2)n1 (stereo partly specified),69.5% (active)
19,CN1C[C@@H](CO)O[C@@H](n2cnc3c(N4CCN(CCO)CC4)ncnc32)C1,-0.96%
20,COc1cccc(NC(=O)Nc2ccc3c(c2)C(=O)N(C)C[C@@H](OC)[C@H](C)CN(CC2CC2)[C@H](C)CO3)c1,8.71%
21,N#C[C@@H]1[C@H](c2ccc(C#CC3CCCCC3)cc2)[C@@H](CO)N1S(=O)(=O)c1ccccc1,1.51%
22,N#Cc1ccccc1S(=O)(=O)N1CCN(Cc2c(O)ccc3ccccc23)CC1,1.29%
23,Cc1cccc2c1-c1sc(C(=O)NCCCN3CCc4ccccc4C3)cc1CO2,22%
24,CO[C@@H](CN(C)S(=O)(=O)c1cccc(Cl)c1)[C@H](C)CN([C@H](C)CO)S(=O)(=O)c1cccc(Cl)c1,1.71%
25,O=C(N[C@H]1CC[C@@H](CCNS(=O)(=O)c2cccc(Cl)c2)O[C@@H]1CO)c1ccncc1,-2.66%
26,O=C(C[C@@H]1C=C[C@@H](NC(=O)c2cccnc2)[C@H](CO)O1)NCCN1CCCCC1,0.617%

row,SMILES,inhibition
1,CO[C@@H]1CN(C)C(=O)c2cc(NC(=O)C3CCOCC3)ccc2OC[C@@H](C)NC[C@@H]1C,8.52%
2,COc1ccccc1-c1ccc2n(c1=O)C[C@H]1[C@H](CO)[C@@H](C(=O)N[C@@H](C)c3ccccc3)[C@@H]2N1C,-1.98%
3,CN1CCN(C(=O)C[C@H]2C[C@H]3c4cc(NC(=O)C5CCC5)ccc4O[C@H]3[C@H](CO)O2)CC1,6.76%
4,COC(=O)C[C@H]1CC[C@H]2[C@H](COc3ccc(NC(=O)C4CC4)cc3C(=O)N2C)O1,-2.57%
5,CCOc1ccc(OCCSc2nc3ccccc3n2CC(=O)O)cc1,-7.61%
6,Cc1ccc(S(=O)(=O)Nc2ccc3c(c2)C(=O)N([C@H](C)CO)C[C@H](C)[C@H](CN(C)Cc2ccccc2)OCCCC[C@@H](C)O3)cc1,5.79%
7,C[C@H](CO)N1C[C@H](C)[C@H](CN(C)S(=O)(=O)c2cccs2)Oc2c(NS(=O)(=O)c3ccc(Cl)cc3)cccc2C1=O,3.72%
8,CCNC(=O)C[C@@H]1CC[C@@H]2[C@@H](COc3ccc(NC(=O)c4cccc(C(F)(F)F)c4)cc3C(=O)N2C)O1,7.26%
9,Cc1ccc2nc3c(cc(C(=O)NCCc4ccccc4)c(=N)n3CC3CCCO3)c(=O)n2c1 (stereo unspecified),12.1%
10,CCC(=O)N1C[C@H](C)[C@H](OC)CN(C)C(=O)c2ccc(NC(=O)Nc3ccccc3)cc2OC[C@H]1C,-3.3%
11,O=C(c1cccnc1)N1CCCCN2[C@@H](CO)[C@H](c3ccc(C#Cc4ccccc4)cc3)[C@@H]2C1,1.81%
12,C[C@@H]1CN([C@@H](C)CO)C(=O)c2cccc(NS(=O)(=O)c3ccccc3)c2O[C@@H]1CN(C)S(=O)(=O)c1ccc(F)cc1,-8.79%
13,O=C([C@H]1[C@H](CO)[C@H]2Cn3c(ccc(C4=CCCCC4)c3=O)[C@@H]1N2)N1CCCCC1,-7.2%
14,CCC(=O)N(C)C[C@@H]1Oc2ncc(/C=C/c3ccccc3)cc2C(=O)N([C@@H](C)CO)C[C@H]1C,0.476%
15,CC(=O)N(C)C[C@@H]1Oc2ncc(-c3ccccc3F)cc2C(=O)N([C@H](C)CO)C[C@@H]1C,-1.78%
16,CCCNC(=O)C[C@@H]1CC[C@H]2[C@@H](COC[C@@H](O)CN2Cc2ccccc2F)O1,6.11%
17,COc1ccc(CCn2c(=N)c(C(=O)NCC3CCCO3)cc3c(=O)n4cccc(C)c4nc32)cc1OC (stereo unspecified),52.7% (active)
18,O=C(CCCN1C(=O)c2cccc3cccc(c23)C1=O)N1CCN(Cc2ccc3c(c2)OCO3)CC1,8.9%
19,COc1ccc(NC(=O)N(C)C[C@H]2OCCCC[C@@H](C)Oc3ccc(NC(=O)c4ccncc4)cc3C(=O)N([C@@H](C)CO)C[C@H]2C)cc1,2.64%
20,C[C@@H]1CN([C@@H](C)CO)C(=O)c2cc(-c3ccc(C#N)cc3)cnc2O[C@H]1CN(C)C(=O)CN(C)C,5.52%
21,CN1CCN(CCCNC(=O)c2cc3c(=O)oc4ccccc4c3s2)CC1,55.7% (active)
22,C#CCOCCOCCOCCNc1nc(N2CCN(C(=O)[C@H](CCCCN)n3cc([C@@H](N)C(C)CC)nn3)CC2)nc(N2CCN(C(=O)[C@H](Cc3ccc(O)cc3)n3cc([C@@H](N)C(C)CC)nn3)CC2)n1 (stereo partly specified),-6.01%
23,CN1C(=O)c2cc(NS(=O)(=O)c3ccccc3F)ccc2OC[C@@H]2O[C@@H](CC(=O)NC3Cc4ccccc4C3)CC[C@@H]21,-2.97%
24,C#CCOCCOCCOCCNc1nc(N2CCN(C(=O)[C@H](CO)n3cc([C@@H](N)C(C)C)nn3)CC2)nc(N2CCN(C(=O)[C@H](CCC(=O)O)n3cc([C@@H](N)[C@H](C)CC)nn3)CC2)n1,-7.97%
25,COc1ccc(NC(=O)Nc2ccc3c(c2)C(=O)N([C@H](C)CO)C[C@@H](C)[C@H](CN(C)Cc2ccccc2)O3)cc1,22.5%
